From PubChem
TRPML1 ag = qHTS for Agonists of the Human Mucolipin Transient Receptor Potential 1 (TRPML1); Mucolipin-1 (Homo sapiens), Q9GZU1; TRPML1-expressing cells, Ca2+ dye fluorescence, FDSS; activation, % (concentration not given with the values); 410,000 tested, 0.12% active; in the data active means activation above about 50%; inconclusive means mostly about 30% to 49%; further: 0% is about no effect
Target sequence (Q9GZU1 whole entry, looked up): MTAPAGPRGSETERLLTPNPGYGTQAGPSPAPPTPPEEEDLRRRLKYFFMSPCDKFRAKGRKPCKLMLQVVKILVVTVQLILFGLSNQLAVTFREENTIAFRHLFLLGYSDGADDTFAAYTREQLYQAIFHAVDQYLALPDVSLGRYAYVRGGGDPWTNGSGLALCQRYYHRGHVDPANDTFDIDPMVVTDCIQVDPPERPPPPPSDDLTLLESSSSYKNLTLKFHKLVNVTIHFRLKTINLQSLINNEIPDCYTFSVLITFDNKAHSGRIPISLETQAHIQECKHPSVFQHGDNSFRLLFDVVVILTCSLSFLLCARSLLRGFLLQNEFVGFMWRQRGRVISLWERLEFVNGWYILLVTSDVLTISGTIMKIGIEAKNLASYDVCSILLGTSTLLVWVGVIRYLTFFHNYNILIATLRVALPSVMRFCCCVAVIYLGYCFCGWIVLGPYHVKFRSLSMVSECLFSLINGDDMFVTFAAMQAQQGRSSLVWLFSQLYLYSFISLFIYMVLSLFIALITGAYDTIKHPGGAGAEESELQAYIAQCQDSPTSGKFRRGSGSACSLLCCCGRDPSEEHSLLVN
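Cells: TRPML1-DL, 1X Tet inducer, ~16 h at 37 degrees C/5% CO2. Dye: ABD Ca8 no-wash + quencher, 45-90 min RT. Read: 10 s baseline, compound add, 110 s agonist phase; 54-4 EC80 (4uM final), 110 s antagonist phase.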
TRPML1 inh = qHTS for Inhibitors of the Human Mucolipin Transient Receptor Potential 1 (TRPML1). Mucolipin-1 (Homo sapiens), Q9GZU1. activity change, negative = inhibition, % (test concentration not listed). TRPML1-inducible cells, Ca2+ dye fluorescence, FDSS; stronger effect = lower value; inhibition of EC80 agonist-evoked calcium signal. 390,000 tested, 0.02% active; in the data active means activity change below about -50%; inconclusive means between about -30% and that limit;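 further: stimulus is agonist 54-4 at its EC80 concentration; on the % scale 0 is the no-effect control and ±100 the full control effect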
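Calcium fluorescence in TRPML1-DL cells induced overnight with Tet: a 110 s read after compound pin addition, then a 110 s antagonist read after challenge with 54-4 at 4 uM final (EC80).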
DRD3 antagonist = qHTS of D3 Dopamine Receptor Antagonist: qHTS; max response, negative = inhibition, %; AID 652054, 2013; D3R cells, DiscoveRx beta-arrestin luminescence, antagonist mode; stronger effect = lower value; 360,000 tested, 2.5% active; in the data active means max response below about -50%; inconclusive means no clear call, values can overlap the other calls; further: on the % scale 0 is the no-effect control and ±100 the full control effect
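Cells expressing the human receptor were seeded at 1500 cells/well, incubated overnight at 37 degrees C in 5% CO2, then exposed to library compounds with dopamine controls for 90 minutes at 37 degrees C before luminescent detection.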
D3 ag = qHTS of D3 Dopamine Receptor Agonist: qHTS | D3R DiscoveRx beta-arrestin cells, luminescence, 90 min | 410,000 tested, 0.58% active | AID 652048, 2013 | max activation, %; in the data active means max activation above about 30%; further: 0% is about no effect
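Agonist-mode cell screen: cells plated at 1500/well and incubated overnight at 37 °C, then exposed to library compounds for 90 min at 37 °C. Detection reagent was added for 30–60 min at room temperature, and luminescence was read.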
* marks the source's active call; other numbers are inactive results; ? = inconclusive; . = not tested or not shown. Shown are actives, neighbours in structure and some others; about 2.9% of the full set was active somewhere.

SMILES | TRPML1 ag | TRPML1 inh | DRD3 antagonist | D3 ag
CC(=O)[C@]1(O)Cc2c(O)c3c(c(O)c2[C@@H](O[C@H]2C[C@H](N)[C@H](O)[C@H](C)O2)C1)C(=O)c1c(O)cccc1C3=O | . | . | . | -11
CCN(CC)c1nc(NC2CCN(C)CC2)c2cc(OC)c(OC)cc2n1 | 0 | . | . | .
CCOc1ccc(C(NC(C)=O)c2cc(Cl)c3cccnc3c2O)cc1 (stereo not given) | 4 | . | . | .
Cc1sc2nc(SCc3ccc(C(=O)O)cc3)n(Cc3ccco3)c(=O)c2c1C | 3 | 44 | 146 | 84*
CC(C(=O)O)c1cccc(Oc2ccccc2)c1 (stereo not given) | 0 | -5 | -62* | -29
O=C(NC1CCN(Cc2ccc(Cl)cc2)CC1)c1cn(-c2ccccc2)nc1-c1cccnc1 | 2 | -3 | -62* | -22
COC(=O)c1[nH]c2ccccc2c1NC(=O)CN1CCC(C(N)=O)(N2CCCCC2)CC1 | 0 | 6 | -54* | 1
COc1cc2c(cc1OC)C(c1cc3cc(C)ccc3[nH]c1=O)N(C(=O)c1ccco1)CC2 (stereo not given) | -1 | -9 | 10 | 37*
Cc1ccccc1NC(=O)c1nc(S(C)(=O)=O)ncc1Cl | -1 | -2 | -81* | -13
CCc1ccccc1NC(=O)NC1CC2CCC(C1)N2Cc1ccco1 (stereo not given) | 0 | 5 | ? | -17
O=C(C1CCCN(Cc2ccccc2C(F)(F)F)C1)N1CCCCC1 (stereo not given) | 0 | -14 | -88* | 1
O=C(Oc1ccc(Cl)c2cccnc12)N1CCCCC1 | 0 | 13 | 19 | 3
COc1ccc(/C=N/n2c(C)nc3ccccc3c2=O)cc1 | -1 | -2 | -5 | 5
CCC(=O)N1c2ccc(S(=O)(=O)NCc3ccc(F)cc3)cc2CC1C (stereo not given) | 3 | 26 | . | -12
CCOC(=O)[C@]12CCC=C1N(Cc1ccccc1)C(=O)[C@H](CC(=O)NCC13CC4CC(CC(C4)C1)C3)C2 | -1 | . | -53* | -10
CCN(CC)c1ccc(/C=C2\C=Cc3ccccc32)cc1 | 0 | . | . | .
O=C1c2ccccc2S(=O)(=O)N1Cc1cc(=O)n2ccsc2n1 | 2 | -7 | -76* | -5
CCCCCCCCCCCCCCCC(=O)O[C@@H]1[C@@H](O)[C@@H](O)[C@@H]([C@H](NC(=O)[C@@H]2C[C@@H](CCC)CN2C)[C@H](C)Cl)O[C@@H]1SC | . | . | . | -25
O=C(Cn1cc(C(=O)c2cccs2)c2ccccc21)Nc1ccc(Br)cc1 | 0 | 5 | . | -13
c1ccc(CCNc2nc(-c3ccccn3)nc3ccccc23)cc1 | 2 | 31 | -70* | -26
CN1CCN(C(=O)/C(=C/c2ccccc2)c2ccccc2)CC1 | 0 | -16 | -59* | -29
COc1ccc(C(CNC(=O)c2cccc(NS(=O)(=O)c3ccccc3)c2)N(C)C)cc1 (stereo not given) | 1 | 10 | ? | -10
Cc1ccc(NC(=S)NNC(=O)c2cn(C)nc2C)cc1 | 0 | -12 | -67* | -6
CCN(CC)S(=O)(=O)c1cccc(S(=O)(=O)c2cccc(S(=O)(=O)N(CC)CC)c2)c1 | 7 | 0 | 12 | 36*
Cc1ccccc1NC(=O)COc1ccccc1C(=O)Nc1ccccc1 | 1 | . | . | .
SMILES | TRPML1 ag | TRPML1 inh | DRD3 antagonist | D3 ag
CCSc1nc(-c2ccc(Cl)cc2)nc2c1Cc1c(CO)cnc(C)c1O2 | 1 | -12 | . | 2
CCc1ccc(NC(=O)CSc2ncc(S(=O)(=O)c3cc(C)ccc3C)c(=O)[nH]2)cc1 | 1 | 14 | . | 8
COc1ccccc1N1CCN(C2CCCN(S(=O)(=O)c3ccc(C)cc3)C2)CC1 (stereo not given) | 0 | 23 | -80* | -25
COc1ccc(C2=NOC(Cn3nc(-c4ccccc4)cc3C(=O)NCc3cccc(Br)c3)C2)cc1 (stereo not given) | 0 | 10 | 33 | 34*
Cc1cccc(N2CCN(C(=O)C3CCCN(S(=O)(=O)c4c(C)noc4C)C3)CC2)c1C (stereo not given) | 0 | 13 | -6 | 67*
CCOc1ccc(-n2nc(CO)c(C(=O)NCc3cccc(OC)c3)n2)cc1 | 2 | 20 | . | 6
